Screens from PubChem BioAssay.
An excerpt weighted towards active compounds, which were near 4.6% of everything screened.
AHR act = activates the human aryl hydrocarbon receptor. P35869. AHR-responsive luciferase reporter cells, luminescence. activation, % at 5 µM. 320,000 compounds, 2.5% hits; in the data active means activation above about 47%;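 further: 0% = vehicle wells and 100% = reference agonist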
HSF1 inh = HSF1 inhibition; NIH3T3-HGL HSE-luciferase, MG132-induced, luminescence 8 h; active compounds read low; activity change, negative = inhibition, % at 7.5 µM (by protocol); 300,000 compounds, 0.77% hits; AID 2098;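 active means more than half of replicate wells show activity change below -50%, luminescence cut by over half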;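 further: luciferase reports HSF-1 transcriptional activity via heat shock element; 0% = median of DMSO wells and -100% = zero luminescence signal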
FXN GAA850 act = activators of GAA850 frataxin (FXN) promoter. HEK293 lucGAA850 FXN promoter luciferase reporter, 24 h; percent of 10 µM SAHA response. activation, % at 6 µM. AID 540364. 360,000 compounds, 0.56% hits;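 active means activation above the average of all compounds screened plus 3 SD, cutoff fixed separately per campaign, cut at about 7.5% in these data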;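 further: 0% = DMSO wells and 100% = 10 µM SAHA wells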
HSF-1 act = increases HSF-1 driven luciferase reporter signal; NIH3T3-HGL HSF-1 luciferase reporter, MG132, 8 h; 100% = twice DMSO control signal; activation, % at 9 µM; 300,000 compounds, 1.7% hits; AID 504408;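 active means mean replicate activation of at least 50% with a set share of replicates each reaching 50%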;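 further: 0% = median of the neutral control wells and 100% = twice that signal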
AHR act confirm = human AHR activation, confirmation. shares compounds with AHR act. human cells, AHR-responsive luciferase reporter, luminescence. activation, % at 9 µM. 2,300 compounds, 87% hits. AID 2845; in the data active means activation above about 49%;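 further: HepG2 hepatoma cells carrying a DRE-driven firefly luciferase reporter; 0% = vehicle wells and 100% = reference agonist wells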
PXR counter = PXR activation, counter-screen for AHR activators; shares compounds with AHR act; cell-based PXR reporter, luciferase luminescence; activation, % at 11.6 µM; 2,300 compounds, 88% hits; AID 434939; in the data active means activation above about 11%;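 further: human hepatoma DPX-2 cells expressing full-length human PXR; 0% = DMSO and 100% = reference agonist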
* marks the source's active call; other numbers are inactive results.

What do the screens show for `Nc1ccccc1Nc1nc2ccccc2[nH]1`?
AHR act: 95.3*; HSF1 inh: 14.0; FXN GAA850 act: -1.3; HSF-1 act: 10.0; AHR act confirm: 2.1; PXR counter: 8.7

Results for COC(=O)c1cc(NS(=O)(=O)c2ccc(NC(C)=O)cc2)cc(C(=O)OC)c1 ?
AHR act: 0.5; HSF1 inh: -5.3; FXN GAA850 act: -3.0; HSF-1 act: 0.5

What do the screens show for `Cc1occc1-c1nnc(SCC(=O)Nc2nccs2)n1Cc1ccco1`?
AHR act: 3.8; HSF1 inh: -3.1; FXN GAA850 act: 0.9; HSF-1 act: 11.3

How did O=C(O)C1CC=CCC1C(=O)Nc1ccc(S(=O)(=O)N2CCCc3ccccc32)cc1 (stereo unspecified) do in these assays?
AHR act: 7.1; HSF1 inh: -1.2; FXN GAA850 act: -5.5; HSF-1 act: -0.9

What do the screens show for `COCCn1c(SCC(=O)N2CCC(C)CC2)nc2ccccc2c1=O`?
AHR act: 1.0; HSF1 inh: 2.3; FXN GAA850 act: 2.3; HSF-1 act: -3.4

What do the screens show for `O=C(Nc1ccc(F)cc1)c1ccc2nc[nH]c2c1`?
AHR act: 146.9*; HSF1 inh: 7.1; FXN GAA850 act: 3.6; HSF-1 act: -15.7; AHR act confirm: 136.0*; PXR counter: 14.4*

Results for O=C(NC1CCCCCC1)c1cc2ccccc2oc1=O ?
AHR act: -2.1; HSF1 inh: -15.5; FXN GAA850 act: 2.9; HSF-1 act: -34.2

How did Cc1ccc(-c2noc(-c3ccccc3Br)n2)cc1 do in these assays?
AHR act: 125.6*; FXN GAA850 act: 1.2; AHR act confirm: 120.1*; PXR counter: 18.0*

What do the screens show for `COc1ccccc1-c1nc(-c2ccncc2)no1`?
AHR act: 80.0*; HSF1 inh: 21.4; FXN GAA850 act: 3.4; HSF-1 act: 11.5; AHR act confirm: 82.5*; PXR counter: 35.0*

What do the screens show for `Cc1ccnc(NS(=O)(=O)c2ccc(NC(=O)c3ccc(C)o3)cc2)n1`?
AHR act: 2.5; HSF1 inh: -0.5; FXN GAA850 act: -0.9; HSF-1 act: -3.2

What do the screens show for `CN1CCN(C2=Nc3cc(Cl)ccc3Nc3ccccc32)CC1`?
AHR act: 4.8; HSF1 inh: 1.3; FXN GAA850 act: 0.6; HSF-1 act: 8.2

How did Brc1ccc(-c2nnc(-c3ccccc3)c(N3CCSCC3)n2)cc1 do in these assays?
AHR act: 123.4*; HSF1 inh: 77.9; FXN GAA850 act: 1.1; HSF-1 act: 125.9*; AHR act confirm: 93.3*; PXR counter: 74.8*

Results for O=C(N/N=C\c1cc2c(cc1Cl)OCO2)c1cccnc1 ?
AHR act: 80.0*; HSF1 inh: -2.1; FXN GAA850 act: -1.0; HSF-1 act: 6.7; AHR act confirm: 79.3*; PXR counter: 13.3*

How did COc1cc(/C=N/NC(=O)c2cccs2)ccc1O do in these assays?
AHR act: 2.0; HSF1 inh: 9.2; FXN GAA850 act: 3.4; HSF-1 act: 41.0

What do the screens show for `CN1C(=O)/C(=C/c2ccccc2OCc2ccccc2F)NC1=S`?
AHR act: 93.3*; HSF1 inh: 7.3; FXN GAA850 act: -0.4; HSF-1 act: 9.9; AHR act confirm: 78.5*; PXR counter: 85.0*

How did O=C(C[n+]1cc(Br)cc2ccccc21)c1ccccc1 do in these assays?
AHR act: 93.4*; HSF1 inh: 7.1; FXN GAA850 act: 2.5; HSF-1 act: 18.4; AHR act confirm: 96.3*; PXR counter: 103.3*

Results for O=C(CC1Nc2cccc3cccc(c23)NC1=O)Nc1ccc(F)cc1 (stereo unspecified) ?
AHR act: 98.1*; HSF1 inh: 6.0; FXN GAA850 act: 0.3; HSF-1 act: 15.8; AHR act confirm: 104.2*; PXR counter: 91.8*

How did COc1ccccc1NC(=O)c1ccc(-c2ccc(Br)cc2)o1 do in these assays?
AHR act: 99.0*; HSF1 inh: 2.5; FXN GAA850 act: -0.9; HSF-1 act: 5.9; AHR act confirm: 104.9*; PXR counter: 11.0*

Results for CC(C)CNC(=S)N(CCCO)Cc1cc2cc3c(cc2[nH]c1=O)OCO3 ?
AHR act: 91.7*; HSF1 inh: -11.9; FXN GAA850 act: 1.1; HSF-1 act: -1.6; AHR act confirm: 100.2*; PXR counter: 19.1*

Results for O=C(Cn1nnc2ccccc21)OCC(=O)c1ccc(Cl)c(Cl)c1 ?
AHR act: 2.9; HSF1 inh: -8.0; FXN GAA850 act: 0.1; HSF-1 act: 10.7

What do the screens show for `COCCNC(=O)Cn1cc2c(n1)CCC(C)C2` (stereo unspecified)?
AHR act: 2.8; HSF1 inh: -8.8; FXN GAA850 act: -0.7; HSF-1 act: -9.3

Results for COc1ccc(Br)cc1C(=O)Nc1cccc(NC(=O)c2ccco2)c1 ?
AHR act: 84.4*; HSF1 inh: -0.3; FXN GAA850 act: 0.6; HSF-1 act: 13.7; AHR act confirm: 97.5*; PXR counter: 14.8*

Results for CN(C)/C(Cn1cncn1)=C1/N=C(c2ccccc2)OC1=O ?
AHR act: 26.7; HSF1 inh: -4.2; FXN GAA850 act: -0.2; HSF-1 act: -8.5

How did CCOC(=O)CN(C(=O)CSc1nnc(COc2ccc(OC)cc2)n1CC)c1ccccc1 do in these assays?
AHR act: 0.0; HSF1 inh: 3.9; FXN GAA850 act: 2.1; HSF-1 act: -8.1

What do the screens show for `COc1ccc(Cl)cc1Nc1nc(-c2sc(NC(=O)c3ccco3)nc2C)cs1`?
AHR act: 106.5*; HSF1 inh: 6.1; FXN GAA850 act: -0.4; HSF-1 act: 9.5; AHR act confirm: 75.3*; PXR counter: 20.6*

How did O=C(Nc1ccc2c(c1)OCO2)Nc1ccc2c(c1)OCO2 do in these assays?
AHR act: 106.0*; HSF1 inh: 16.3; FXN GAA850 act: 4.5; HSF-1 act: 17.9; AHR act confirm: 44.8; PXR counter: 28.2*

Results for Cc1ccccc1/C=C/C(=O)c1ccc([N+](=O)[O-])o1 ?
AHR act: -1.0; HSF1 inh: 19.8; HSF-1 act: 37.6

How did N=c1n(CCN2CCOCC2)c2ccccc2n1CC(=O)c1cccc([N+](=O)[O-])c1 do in these assays?
AHR act: 133.7*; HSF1 inh: -10.6; FXN GAA850 act: 0.8; HSF-1 act: -4.6; AHR act confirm: 148.4*; PXR counter: 86.7*

How did Cc1nc2sc(-c3ccccc3)cc2c(=O)[nH]1 do in these assays?
AHR act: 6.6; HSF1 inh: -0.4; FXN GAA850 act: 4.5; HSF-1 act: 25.4

How did O=c1[nH]c(-c2ccc(O)cc2)nc2scc(-c3cccs3)c12 do in these assays?
AHR act: 123.9*; HSF1 inh: 22.8; FXN GAA850 act: 6.3; HSF-1 act: 35.4; AHR act confirm: 86.5*; PXR counter: 22.7*
